# Inconclusive results are not listed. Activity calls are given as the source filed them. Calls come from the whole dose curve; as a rule, active = well fitted curve in the direction sought with a large enough effect in the signal ratio (not every such curve was filed as active); inconclusive = small, poorly fitted or top-dose-only effect, or effect the other way, or a change in a side signal; inactive = no such curve, though single readings can be large or run the other way; the % refers to the signal ratio.
# Target: Tyrosine-protein phosphatase non-receptor type substrate 1 (Homo sapiens) + Leukocyte surface antigen CD47 (Homo sapiens) (UniProt P78324+Q08722)
# Test: CD47-SIRPalpha protein protein interaction - HTRF assay qHTS validation (AID 1347058)
# Details: TR-FRET HTRF CD47-His / biotin-SIRPalpha binding, ratio 665/615; series mostly up to 38.3 µM
# Text: SIRPalpha is a myeloid cell expressed immunomodulatory receptor that binds the tumor expressed immune checkpoint CD47. Therapeutic disruption of this interaction leads to immune-mediated tumor rejection. This assay was used to quantitate CD47-SIRPalpha binding biochemically and evaluate chemical libraries for novel CD47-SIRPalpha inhibitors. To recapitulate the biological interaction of CD47 and SIRPalpha, we designed expression constructs to produce their recombinant, soluble, extracellular interaction domains. CD47 was produced with an N-terminal 6His tag. SIRPalpha was produced with an N-terminal Avi-Tag for site-specific biotin incorporation. The CD47-SIRPalpha interaction was measured by TR-FRET using affinity tag linked reagents (anti-6His-Eu donor and streptavidin-XL665 acceptor). SIRPalpha without biotin incorporation was used as a positive control inhibitor.
# SEQUENCE No. (e.g., 1, 2, 3, etc.); […] (e.g., Cells, Incubation, Reagent, etc.); VALUE and DESCRIPTION.
# 1a. Reagent. 3 uL CD47-His (12.5 nM) and Anti-His Eu Donor reagent (0.7 nM) added to respective wells in Assay buffer; white/solid bottom high base, med bind 1536-well plates (Greiner 789075)
# 1b. Reagent. 2 uL Assay buffer negative control for background fluorescence
# 2. Reagent. 23 nL library compounds (7-pt, 1:4 intraplate titration series) or DMSO control transferred by Pin Tool
# 3. Centrifuge. Centrifuge plate for 30 s at 1000 RPM
# 4. Incubation.#Incubate reagents at room temperature for 30 min, protected from light
# 5. Reagent. 2 uL SIRPalpha-biotin (100 nM) in Assay buffer
# 6. Incubation.#Incubate reagents at room temperature for 30 min, protected from light
# 7. Reagent. 1 uL SAV-XL665 (85 nM) acceptor reagent added to respective wells
# 8. Centrifuge. Centrifuge plate for 30 s at 1000 RPM
# 9. Incubation. Incubate reagents at room temperature for 30 min, protected from light
# 10. Detector. Measure Top TR-FRET on EnVision (Eu/APC filter set); calculate ratio Ch1/Ch2
# 1. Assay buffer composition.#Phosphate buffered saline (PBS; 10 mM Phosphate, 137 mM NaCl, and 2.7 mM KCl; pH 7.4), 0.05% IGEPAL CA-630
# 2. 23nL of […] library compounds (7 plates) or DMSO vehicle control transferred to 9 Greiner white/solid bottom high base, TC plates in 7 interplate 1:5 titrations (see Yasgar, A. et al. 2008) with Pintool. Two of the 9 plates are DMSO-only in compound field at beginning and end of compound library-treated plates.
# 10. Detector settings#Mirror = LANCE/DELFIA Dual Enh; Ex. Filter = UV2[TRF] 320; Em. Filter = APC 665; 2nd Em. Filter = Europium 615; Measurement h = 6.5; Ex. light (%) = 100; Delay = […]; Window t = 100 us; No. Seq. windows = 1; Time between flashes = 2000us; No. of flashes = 100; No. of flashes for 2nd detector = 100; Calculation: "Ratio Ch1/Ch2"
# Chain of Tyrosine-protein phosphatase non-receptor type substrate 1 (Homo sapiens) + Leukocyte surface antigen CD47 (Homo sapiens) (P78324 whole entry, looked up): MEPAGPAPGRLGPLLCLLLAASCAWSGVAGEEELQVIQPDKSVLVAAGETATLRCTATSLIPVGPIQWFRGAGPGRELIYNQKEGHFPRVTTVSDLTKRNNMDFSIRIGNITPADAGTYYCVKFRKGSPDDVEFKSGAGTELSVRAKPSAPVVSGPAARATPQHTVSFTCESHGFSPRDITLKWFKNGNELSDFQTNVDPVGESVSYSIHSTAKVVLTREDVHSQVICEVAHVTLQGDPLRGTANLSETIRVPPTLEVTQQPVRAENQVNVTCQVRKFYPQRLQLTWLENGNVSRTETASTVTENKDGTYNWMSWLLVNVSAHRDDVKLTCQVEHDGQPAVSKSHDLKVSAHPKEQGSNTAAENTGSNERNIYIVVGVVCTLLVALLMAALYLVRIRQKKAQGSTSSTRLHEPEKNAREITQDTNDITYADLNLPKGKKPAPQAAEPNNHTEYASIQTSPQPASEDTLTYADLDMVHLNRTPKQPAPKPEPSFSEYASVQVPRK
# Chain of Tyrosine-protein phosphatase non-receptor type substrate 1 (Homo sapiens) + Leukocyte surface antigen CD47 (Homo sapiens) (Q08722 whole entry, looked up): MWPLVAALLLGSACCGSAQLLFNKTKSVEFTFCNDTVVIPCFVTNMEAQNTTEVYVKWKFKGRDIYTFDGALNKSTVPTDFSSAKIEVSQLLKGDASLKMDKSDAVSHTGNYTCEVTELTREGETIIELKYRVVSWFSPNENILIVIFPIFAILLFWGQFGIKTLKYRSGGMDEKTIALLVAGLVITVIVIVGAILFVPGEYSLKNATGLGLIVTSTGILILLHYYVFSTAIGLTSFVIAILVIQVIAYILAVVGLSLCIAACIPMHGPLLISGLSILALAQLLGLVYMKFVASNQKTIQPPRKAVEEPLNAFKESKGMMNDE
row,Compound,outcome
1,C[C@H](NC(CCc1ccccc1)C(=O)O)C(=O)N1CCC[C@H]1C(=O)O (stereo partly specified),inactive
2,C#CCN(C)Cc1ccccc1,inactive
3,CC(C(O)c1ccc(O)cc1)N1CCC(Cc2ccccc2)CC1 (stereo unspecified),inactive
4,CN(C)CCC=C1c2ccccc2CCc2ccccc21,inactive
5,CC(=O)OCC(=O)[C@@]1(O)CC[C@H]2[C@@H]3CCC4=CC(=O)CC[C@]4(C)[C@H]3C(=O)C[C@@]21C,inactive
6,C[C@](N)(Cc1ccc(O)cc1)C(=O)O,inactive
7,COc1ccc(Cl)cc1C(=O)NCCc1ccc(S(=O)(=O)NC(=O)NC2CCCCC2)cc1,inactive
8,CN(C)CCCN1c2ccccc2CCc2ccccc21,inactive
9,C[C@H]1O[C@@H](n2cc(F)c(=O)[nH]c2=O)[C@H](O)[C@@H]1O,inactive
10,CC(C)c1c(C(=O)Nc2ccccc2)c(-c2ccccc2)c(-c2ccc(F)cc2)n1CC[C@@H](O)C[C@@H](O)CC(=O)O,inactive
11,CSc1ccc2c(c1)C(N1CCN(C)CC1)Cc1ccccc1S2 (stereo unspecified),inactive
12,CCCn1cnc2c1c(=O)n(CCCCC(C)=O)c(=O)n2C,inactive
13,NC(=O)c1ncn([C@@H]2O[C@H](CO)[C@@H](O)[C@H]2O)n1,inactive
14,CC(C)C(=O)c1c(C(C)C)nn2ccccc12,inactive
15,C[C@]12CC[C@@H]3c4ccc(O)cc4CC[C@H]3[C@@H]1CCC2=O,inactive
16,O=C1NC(=O)[C@@]2(CCOc3ccc(F)cc32)N1,inactive

row,Compound,outcome
1,CCN(CC)CCNC(=O)c1cc(Cl)c(N)cc1OC,inactive
2,CC[C@H]1CN2CCc3cc(OC)c(OC)cc3[C@@H]2C[C@@H]1C[C@H]1NCCc2cc(OC)c(OC)cc21,inactive
3,CCN(CC)CCOC(=O)C1(C2CCCCC2)CCCCC1,inactive
4,CC(CN(C)C)CN1c2ccccc2CCc2ccccc21 (stereo unspecified),inactive
5,Cc1c(O)cccc1C(=O)N[C@@H](CSc1ccccc1)[C@H](O)CN1C[C@H]2CCCC[C@H]2C[C@H]1C(=O)NC(C)(C)C,inactive
6,CNCC(O)c1ccc(O)c(O)c1 (stereo unspecified),inactive
7,CC(C)(C)[C@]1(O)CCN2C[C@H]3c4ccccc4CCc4cccc(c43)[C@@H]2C1,inactive
8,OCc1cc(C(O)CNCCCCCCOCCCCc2ccccc2)ccc1O (stereo unspecified),inactive
9,CN1CCC[C@@H]1Cc1c[nH]c2ccc(CCS(=O)(=O)c3ccccc3)cc12,inactive
10,Nc1ncnc2c1ncn2[C@@H]1O[C@H](CO)[C@@H](O)[C@H]1O,inactive
11,CC(C)NC[C@H](O)c1ccc(O)c(O)c1,inactive
12,C[C@]12C[C@H](O)[C@H]3[C@@H](CCC4=CC(=O)CC[C@@]43C)[C@@H]1CC[C@@H]2C(=O)CO,inactive
13,CC1=C(/C=C/C(C)=C/C=C/C(C)=C/C(=O)O)C(C)(C)CCC1,inactive
14,CN(C)CCOC(C)(c1ccccc1)c1ccccn1 (stereo unspecified),inactive
15,CSc1ccc2c(c1)N(CCC1CCCCN1C)c1ccccc1S2 (stereo unspecified),inactive
